Experimental data taken from PubChem BioAssay (Tox21).
Results filed as inconclusive are left out. Activity calls are given as the source filed them. Unless noted, calls come from the whole dose curve; as a rule, active = well fitted curve in the direction sought with a large enough effect in the repeat runs; inconclusive = weak or mixed curves; inactive = flat fitted curve, though single readings scatter.

Tests used:
[1] = qHTS assay to test for compound auto fluorescence at 535 nm (green) in HEK293 cells (AID 720680)
[2] = qHTS assay to test for compound auto fluorescence at 460 nm (blue) in HEK293 cell free culture (AID 720681)
Summary of the method: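 Compounds were added to cell-free DMEM with 10% FBS and fluorescence read directly. The blue channel used 405 nm excitation and 460 nm emission, with triamterene as the reference fluorophore.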

[3] = qHTS assay to test for compound auto fluorescence at 535 nm (green) in HEK293 cell free culture (AID 720682)
Summary of the method: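 Compounds were pin-transferred into cell-free DMEM with 10% FBS, and green fluorescence was read at excitation 485 nm and emission 535 nm. Intensities were expressed as fluorescein-equivalent values.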

[4] = qHTS assay to test for compound auto fluorescence at 590 nm (red) in HEK293 cell free culture (AID 720683)
Summary of the method: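 Cell-free wells of DMEM with 10% FBS received compound, and intrinsic fluorescence was read at excitation/emission 540/590 nm. Values expressed as equivalence to Rose Bengal sodium.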

[5] = qHTS assay to test for compound auto fluorescence at 590 nm (red) in HepG2 cell free culture (AID 720684)
Summary of the method: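 Rose Bengal sodium served as the reference for red signal. Test compounds were dispensed into serum-containing MEM (10% FBS) without cells, and plates were read at 540/590 nm.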

[6] = qHTS assay to test for compound auto fluorescence at 460 nm (blue) in HepG2 cell free culture (AID 720685)
Summary of the method: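 Cell-free plates of MEM plus 10% FBS received 23 nL compound or DMSO vehicle; blue-channel (405/460 nm) intensity scored against triamterene as reference fluorophore.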

[7] = qHTS assay to test for compound auto fluorescence at 535 nm (green) in HepG2 cell free culture (AID 720686)
[8] = qHTS assay to test for compound auto fluorescence at 460 nm (blue) in HepG2 cells (AID 720687)
Summary of the method: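 HepG2 cells in MEM with 10% FBS, attached overnight at 37 C, were exposed to compound or DMSO for 1 hr at 37 C, 5% CO2. Blue fluorescence was read at 405/460 nm, with triamterene as reference fluorophore.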

[9] = biological target: Glucocorticoid receptor (Homo sapiens) (UniProt P04150); assay: qHTS assay to identify small molecule agonists of the glucocorticoid receptor (GR) signaling pathway (AID 720691; active = well fitted activation curve with a large enough effect in the signal ratio in the repeat runs, not every such curve was filed as active; the % refers to the signal ratio)
Sequence of Glucocorticoid receptor (Homo sapiens) (P04150 whole entry, looked up): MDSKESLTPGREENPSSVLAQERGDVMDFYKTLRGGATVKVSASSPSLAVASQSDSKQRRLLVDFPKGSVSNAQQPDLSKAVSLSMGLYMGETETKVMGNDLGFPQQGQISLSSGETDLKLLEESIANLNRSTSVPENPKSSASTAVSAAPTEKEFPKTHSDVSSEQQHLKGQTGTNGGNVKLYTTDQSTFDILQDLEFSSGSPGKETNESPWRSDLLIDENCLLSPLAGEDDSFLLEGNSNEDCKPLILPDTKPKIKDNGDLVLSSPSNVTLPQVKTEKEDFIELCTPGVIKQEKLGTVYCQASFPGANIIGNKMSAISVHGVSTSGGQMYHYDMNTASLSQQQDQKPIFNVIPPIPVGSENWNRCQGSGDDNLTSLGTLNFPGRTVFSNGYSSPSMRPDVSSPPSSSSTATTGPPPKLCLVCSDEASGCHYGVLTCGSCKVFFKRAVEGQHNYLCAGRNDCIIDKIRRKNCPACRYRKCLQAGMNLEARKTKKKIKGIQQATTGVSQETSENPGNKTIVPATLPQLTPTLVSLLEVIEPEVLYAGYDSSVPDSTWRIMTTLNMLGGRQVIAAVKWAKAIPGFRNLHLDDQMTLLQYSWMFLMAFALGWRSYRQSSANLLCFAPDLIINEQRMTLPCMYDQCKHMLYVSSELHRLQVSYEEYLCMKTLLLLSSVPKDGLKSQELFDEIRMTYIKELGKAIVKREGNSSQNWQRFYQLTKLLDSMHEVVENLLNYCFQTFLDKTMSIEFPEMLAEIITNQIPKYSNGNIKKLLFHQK
Summary of the method: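 Cells: GR-bla HeLa, endogenous GR with stably integrated GRE-beta-lactamase reporter. Treatment 18 h, 37 C, compounds delivered in DMSO. Detection via LiveBLAzer B/G FRET substrate, 2 h RT, fluorescence intensity.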

[10] = biological target: Glucocorticoid receptor (Homo sapiens) (UniProt P04150); assay: qHTS assay to identify small molecule antagonists of the glucocorticoid receptor (GR) signaling pathway (AID 720692; active = well fitted inhibition curve with a large enough effect in the signal ratio in the repeat runs, not every such curve was filed as active; the % refers to the signal ratio)
Summary of the method: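 Quantitative HTS in antagonist format: HeLa cells expressing endogenous GR and a stably integrated GRE-bla reporter, stimulated with 5 nM dexamethasone (final) alongside test compounds for 18 h.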
% is set by controls: 0 for no effect and ±100 for the full control effect.

CCCCCCCCCCCCCCCCCCOCCO
inactive: fluorescence, % of fluorescein [1] -0.0578% [at 18.6 µM] | fluorescence, % of fluorescent control [2] -0.0158% [at 18.6 µM] | activity change [3] -0.0191% [at 18.6 µM] | fluorescence, % of fluorescent control [4] 0.138% [at 18.6 µM] | fluorescence, % of Rose Bengal [5] -0.0112% [at 18.6 µM] | fluorescence, % of fluorescent control [6] 0.0125% [at 18.6 µM] | fluorescence, % of fluorescein control [7] -0.0027% [at 18.6 µM] | fluorescence, % of fluorescent control [8] 0.0321% [at 18.6 µM] | Potency [9]

NCC1(Cc2noc(=O)[nH]2)CCCCC1
inactive: outcome [1] | outcome [2] | outcome [3] | outcome [4] | outcome [5] | outcome [6] | outcome [7] | outcome [8]

CCO
inactive: outcome [1] | outcome [2] | outcome [3] | outcome [4] | outcome [5] | outcome [6] | outcome [7] | outcome [8] | Potency [9]

CC(=O)O[Si](C)(OC(C)=O)OC(C)=O
inactive: outcome [1] | outcome [2] | outcome [3] | outcome [4] | outcome [5] | outcome [6] | outcome [7] | outcome [8] | Potency [9] | outcome [10]

CC(O)COC(C)(C)C (configuration not stated)
inactive: outcome [1] | outcome [2] | outcome [3] | outcome [4] | outcome [5] | outcome [6] | outcome [7] | outcome [8] | Potency [9]

Cc1ccc(C)c([N+](=O)[O-])c1
inactive: outcome [1] | outcome [2] | outcome [3] | outcome [4] | outcome [5] | outcome [6] | outcome [7] | outcome [8] | Potency [9]

OC1OCCOC1O (configuration not stated)
inactive: outcome [1] | outcome [2] | outcome [3] | outcome [4] | outcome [5] | outcome [6] | outcome [7] | outcome [8] | Potency [9]

COc1ccc2c(c1)c1c3n2CCN(C)C3=NCC1
inactive: outcome [1] | outcome [2] | outcome [3] | outcome [4] | outcome [5] | outcome [6] | outcome [7] | outcome [8] | Potency [9]

CC1=NN(c2ccc(S(=O)(=O)O)cc2)C(=O)C1
inactive: outcome [1] | outcome [2] | outcome [3] | outcome [4] | outcome [5] | outcome [6] | outcome [7] | outcome [8] | Potency [9] | outcome [10]

C/C(CC(C)C)=N\O
inactive: outcome [1] | outcome [2] | outcome [3] | outcome [4] | outcome [5] | outcome [6] | outcome [7] | outcome [8] | Potency [9] | outcome [10]

CC(=O)OCC(=O)Nc1cc(C#N)cc(NC(=O)COC(C)=O)c1Cl
inactive: outcome [1] | outcome [2] | outcome [3] | outcome [4] | outcome [5] | outcome [6] | outcome [7] | outcome [8] | Potency [9] | outcome [10]

CC1=C(O)C(=O)C(C)O1 (configuration not stated)
inactive: outcome [1] | outcome [2] | outcome [3] | outcome [4] | outcome [5] | outcome [6] | outcome [7] | outcome [8] | Potency [9] | outcome [10]

CC(=O)CCC1=C(C)CCCC1(C)C
inactive: outcome [1] | outcome [2] | outcome [3] | outcome [4] | outcome [5] | outcome [6] | outcome [7] | outcome [8] | Potency [9] | outcome [10]

Cc1ccc(N)cc1S(=O)(=O)O
inactive: outcome [1] | outcome [2] | outcome [3] | outcome [4] | outcome [5] | outcome [6] | outcome [7] | outcome [8] | Potency [9] | outcome [10]

C=C(C)[C@@H]1CC=C(C)C(=O)C1
inactive: outcome [1] | outcome [2] | outcome [3] | outcome [4] | outcome [5] | outcome [6] | outcome [7] | outcome [8] | Potency [9] | outcome [10]

COc1nc(N)nc2nc[nH]c12
inactive: outcome [1] | outcome [2] | outcome [3] | outcome [4] | outcome [5] | outcome [6] | outcome [7] | outcome [8] | Potency [9] | outcome [10]

CC(C)Nc1ccccc1
inactive: outcome [1] | outcome [2] | outcome [3] | outcome [4] | outcome [5] | outcome [6] | outcome [7] | outcome [8] | Potency [9] | outcome [10]

CC(=O)O[C@@H]1CC2CCC1(C)C2(C)C (some centres not stated)
inactive: outcome [1] | outcome [2] | outcome [3] | outcome [4] | outcome [5] | outcome [6] | outcome [7] | outcome [8] | Potency [9] | outcome [10]

Cc1ccc(C(C)NC(=O)[C@@H](NC(=O)OC(C)C)C(C)C)cc1 (some centres not stated)
inactive: outcome [1] | outcome [2] | outcome [3] | outcome [4] | outcome [5] | outcome [6] | outcome [7] | outcome [8] | Potency [9] | outcome [10]

COC(=O)CCCCC(=O)O
inactive: outcome [1] | outcome [2] | outcome [3] | outcome [4] | outcome [5] | outcome [6] | outcome [7] | outcome [8] | Potency [9] | outcome [10]

Cc1c(N)cccc1Cl
inactive: outcome [1] | outcome [2] | outcome [3] | outcome [4] | outcome [5] | outcome [6] | outcome [7] | outcome [8] | Potency [9] | outcome [10]

CCCCOC(=O)[C@H](C)O
inactive: outcome [1] | outcome [2] | outcome [3] | outcome [4] | outcome [5] | outcome [6] | outcome [7] | outcome [8] | Potency [9] | outcome [10]

N[C@@H](Cc1ccc(O)cc1)C(=O)O
inactive: outcome [1] | outcome [2] | outcome [3] | outcome [4] | outcome [5] | outcome [6] | outcome [7] | outcome [8] | Potency [9] | outcome [10]

C/C=C(\C)C(C)=O
inactive: outcome [1] | outcome [2] | outcome [3] | outcome [4] | outcome [5] | outcome [6] | outcome [7] | outcome [8] | Potency [9] | outcome [10]

CCCCCCCCCOC(=O)CCCCC(=O)OCCCCCCC
inactive: outcome [1] | outcome [2] | outcome [3] | outcome [4] | outcome [5] | outcome [6] | outcome [7] | outcome [8] | Potency [9] | outcome [10]
